Compounds without any hit were thinned out: in the full panel of roughly 83,000, 20% have a hit.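 96-well plates, one dose, 48 hours. Percent growth reported; active if below 10.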 Unmarked numbers belong to inactive results.
Test system: MALME-3M melanoma
Assay: NCI-60 one-dose screen, 48 h (100 = growth as untreated, 0 = no growth, -100 = all killed)
Details: 10 µM unless noted

Row | SMILES | growth [%]
1 | O=C(CSc1nc2sc3c(c2c(=O)n1-c1ccc(Cl)cc1)CCCC3)N/N=C/c1ccc(F)cc1 | 100
2 | O=c1/c(=C\c2ccc(-c3ccccc3)o2)sc2nc(-c3ccccc3)nn12 | 102
3 | COC(=O)C1CCCN(S(=O)(=O)/N=C2\NC(=O)NC2=C(Cl)Cl)C1 (stereo not given) | 104
4 | Clc1ccc2c(NCCCN3CCOCC3)c3oc4ccc(Cl)cc4c3nc2c1 | 89.3
5 | N#Cc1nc(-c2ccccc2)oc1N1CC[C@@H](CO)C1 | 110
6 | O=C(c1ccc(O)cc1)C1[C@H](c2ccc(Cl)cc2)[C@@H](c2ccccc2)NC12C(=O)Nc1ccc(Cl)cc12 (stereo not given in full) | 74.5
7 | COc1cccc(OC)c1-c1nnn(C)c1C(=S)N1CCN(c2ccc([N+](=O)[O-])cc2Cl)CC1 | 89.2
8 | CCCC(=O)NC(c1cccc(N(C)C)c1)c1cc(C)c2cccnc2c1O (stereo not given) | 79.8
9 | CC(=O)Oc1ccccc1C(=O)Nc1ccc(C(=O)/C=C/c2ccncc2)cc1 | 86.6
10 | C#Cc1nc(C2=C(C)C(OC(=O)CCC(=O)O)CC2)cs1 (stereo not given) | 107

Source: PubChem BioAssay (NCI)
